Experimental data reported in ChEMBL document CHEMBL1157539, “Thousands of chemical starting points for antimalarial lead identification” (Nature, 2010).

These molecules were tested on HepG2 (assay: GSK_TCMDC: Percent inhibition of human HepG2 cell line. Test compounds present at 10uM.).
Format: functional
`Cc1ccc(Nc2nnc(SCC(=O)Nc3ccc(CN4CCCC4)cc3)s2)cc1` showed an Inhibition of 4%.
In the case of `O=C(O)C(F)(F)F.Oc1ccc(CCCNc2nc(NCc3cccc4ccccc34)nc(N3CCNCC3)n2)cc1`, the Inhibition is reported as 9%.
`CCN(CC)/C(=N\C(=N)NCCCCCCNC(=N)/N=C(\Nc1ccc(Cl)cc1)N(CC)CC)Nc1ccc(Cl)cc1` gave an Inhibition of 1%.
In the case of `O=C(/C=C/c1ccc(Cl)c(Cl)c1)NCCCCCN1CCC(CCNC(=O)Cc2ccc(Cl)cc2)CC1`, the Inhibition is reported as 45%.
`O=C(O)C(F)(F)F.O=[N+]([O-])c1cccc(CNCC2CCN(Cc3ccc(C(F)(F)F)cc3)CC2)c1` showed an Inhibition of 7%.
`CC(=O)Nc1ccc(OCCN(Cc2ccccc2C(F)(F)F)c2ccc(C#N)c(C(F)(F)F)c2)c(Cl)c1` showed an Inhibition of 0%.
For `NS(=O)(=O)c1cccc(Nc2nccc(-c3cnn4ncccc34)n2)c1`, the Inhibition was 39%.
`COc1cccc(-c2cnc(N)c(-c3nc4ccc(F)cc4[nH]3)c2)c1.Cl` showed an Inhibition of 47%.
Work on `CCOc1ccc(C(C)NC(=O)C2COc3ccccc3O2)cc1OCC` (stereo not given) yielded an Inhibition of 0%.
For `Cc1c(C(=O)C2CC2CN2CCC(N3CCCCC3)CC2)sc2ccccc12` (stereo not given), the Inhibition was 35%.
`Br.CC1(C)N=C(N)N=C(N)N1OCCCOc1cccc(C(=O)O)c1` gave an Inhibition of 73%.
`CC(=O)Nc1ccc(CN2CCCN(c3cc(NC(=O)c4cccc(C)c4)ccn3)CC2)cc1.O=C(O)C(F)(F)F` showed an Inhibition of 0%.
`COc1cccc(CN2Cc3ccccc3OC3(CCN(Cc4c[nH]c5cnccc45)CC3)C2)c1.O=C(O)C(F)(F)F` was tested, and the Inhibition was 39%.
In the case of `O=C(/C=C/c1cccc2c1OCO2)Nc1ccnc2ccncc12`, the Inhibition is reported as 17%.
`CCN(CCO)CCc1cccc(Nc2nccc(-c3c(-c4ccc(NC(=O)N(CC)CC)cc4)nn4ccccc34)n2)c1.Cl` showed an Inhibition of 46%.
`COc1ccc2nccc([C@@H](O)CN3CCC(NCc4cc5oc(=O)n(C)c5cc4F)CC3)c2c1.O=C(O)C(=O)O` gave an Inhibition of 0%.
`O=C(O)C(F)(F)F.c1cc(-c2ccc(CNCCCN3CCOCC3)cc2)cc(-c2nc3ccccc3[nH]2)c1` showed an Inhibition of 26%.
Work on `CCCCCCN1CCCN(Cc2ccc(C(=O)Nc3ccc(C)c(F)c3)cc2)CC1.O=C(O)C(F)(F)F` yielded an Inhibition of 47%.
`O=C(/C=C/c1ccc(Cl)c(Cl)c1)NCCCCCN1CCC(NC(=O)Nc2ccc3c(c2)OCO3)CC1` gave an Inhibition of 12%.
Work on `CCN(CCS(C)(=O)=O)Cc1ccc(-c2ccc3ncnc(Nc4ccc(OCc5cccc(F)c5)c(Cl)c4)c3c2)o1.Cc1ccc(S(=O)(=O)O)cc1` yielded an Inhibition of 5%.
In the case of `O=C(Nc1ccc(Br)cc1)Nc1ccc(Cn2ncc(N3CCCNCC3)c(Cl)c2=O)cc1.O=C(O)C(F)(F)F`, the Inhibition is reported as 0%.
`CCCCCOc1ccc(C(O)C(CN2CCCCC2)c2ccccc2)cc1.Cl` (stereo not given) was tested, and the Inhibition was 11%.
In the case of `CC(C)Oc1cccc(-c2ccc(C(=O)NCC3CCCN(Cc4cccc(C(F)(F)F)c4)C3)s2)c1.O=C(O)C(F)(F)F` (stereo not given), the Inhibition is reported as 10%.
In the case of `Cl.N#Cc1ccc2c(c1)CCN(CCC1CCC(NC(=O)c3cc4cccc(Cl)c4[nH]3)CC1)CC2` (stereo not given), the Inhibition is reported as 34%.
Work on `CC(Cc1ccc(COc2ccc(CC(CO)NCCc3cccc(Cl)c3)cc2)cc1)NCCc1cccc(Cl)c1.Cl` (stereo not given) yielded an Inhibition of 99%.
Work on `O=C(Nc1ccc(Cl)cc1)Nc1cccc(CCNCc2ccccc2)c1.O=C(O)C(F)(F)F` yielded an Inhibition of 16%.
In the case of `COc1ccc(CN(C)CCCOc2ccc(NC(=O)c3cccc4c(=O)c5cccc(F)c5[nH]c34)cc2)cc1OC`, the Inhibition is reported as 6%.
`CC(=O)N[C@H](C(=O)Nc1ccc(-c2ccc(-c3nc4cc(C(F)(F)F)ccc4[nH]3)s2)cc1)C(C)C` showed an Inhibition of 42%.
Work on `CCOc1cc(C)ccc1C1CCN(CCCCNC(=O)c2cccc(-c3ccc(C(F)(F)F)cc3)c2)CC1` yielded an Inhibition of 39%.
Work on `Fc1ccc2[nH]c(-c3ccc(-c4ccc(CNCCc5ccncc5)cc4)s3)nc2c1.O=C(O)C(F)(F)F` yielded an Inhibition of 34%.
`Cl.O=C(c1cccc(COc2ccc3c(c2)CCN(C2CCCC2)CC3)c1)N1CCN(c2ccncc2)CC1` was tested, and the Inhibition was 49%.
For `CCOC(=O)c1ccc(NC(=O)Nc2cccc(-c3ccc(-c4nc5cc(F)ccc5[nH]4)cc3)c2)cc1`, the Inhibition was 40%.
`CCCC[C@@H](C(=O)NCc1ccccc1C(F)(F)F)N1C(=O)CCC1C(=O)Nc1ccc([N+](=O)[O-])cc1` (stereo not given in full) was tested, and the Inhibition was 7%.
In the case of `FC(F)(F)c1cccc(CCNc2nccc(NCc3ccccc3Cl)n2)c1`, the Inhibition is reported as 31%.
`CCCc1cc(Cc2cnc(N)nc2N)cc2c1OC(C)C2C.Cl` (stereo not given) gave an Inhibition of 32%.
